Source: PubChem BioAssay (National Center for Advancing Translational Sciences (NCATS))
CtBP-E1A blk: qHTS Assay for Inhibitors of the CtBP/E1A Interaction; activity change, % (concentration not given with the values); AID 651724, 2012; CtBP / adenovirus E1A interaction (AlphaScreen); 340,000 tested, 0.49% active; AlphaScreen GST-E1A/His-CtBP binding, 1536-well; hits give low values; in the data active = activity change below about -65%; inconclusive = mostly about -30% to -63%
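AlphaScreen with 125 nM GST-E1A and 125 nM His-CtBP (5X stocks) in Tris pH 8.0, 300 mM NaCl, BSA, Tween 20, TCEP. Compounds preincubated 2 h at 37 deg C, then glutathione donor/nickel acceptor beads added for 1 h at 37 deg C in dark.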
Six1-Eya2 blk: qHTS Assay for Inhibitors of the Six1/Eya2 Interaction; Homeobox protein SIX1 (Homo sapiens) + Protein phosphatase EYA2 (Homo sapiens), …; AlphaScreen GST-Six1/His-Eya2 binding, biochemical; hits give low values; activity change, % (concentration not given with the values); 360,000 tested, 0.56% active; in the data active = activity change below about -65%; inconclusive = mostly about -30% to -63%
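Six1/Eya2 binding was read as AlphaScreen signal after compounds were pinned into GST-Six1 plus His-tagged Eya2 (5X stock 250/500 nM) in pH 8.0 Tris/NaCl/TCEP buffer, beads added, then incubated 1 h, 37 C, dark.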
IL1B secr inh: qHTS for Inhibitors of Inflammasome Signaling: IL-1-beta AlphaLISA Primary Screen | 360,000 tested, 4.7% active | THP-1 LPS/ATP IL-1B secretion, AlphaLISA, 16 h; hits give low values | activity change, % at 57.5 µM; in the data active = activity change below about -50%; inconclusive = mostly about -30% to -49%
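Secreted IL-1B measured by AlphaLISA bead assay after 16 h compound exposure of THP-1 cells; compounds (final up to 57.5 uM) added 1 h before LPS (250 ng/mL) and ATP (1.25 mM) stimulation; lower signal means less secretion.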
TDP1 cell CPT: qHTS for Inhibitors of human tyrosyl-DNA phosphodiesterase 1 (TDP1): qHTS in cells in presence of CPT; Potency, µM (doses to about 46.2 µM), for the others: top-dose activity change, negative = growth inhibition, actives largely listed as inhibitors; chicken DT40 Tdp1-/-;hTDP1 cells + 20 nM CPT, ATP luminescence, 48 h; 420,000 tested, 12% active; note: potency is the fitted concentration of half-maximal effect; nearly all actives have a fitted effect of over 55% in size
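Chicken DT40 Tdp1-/- cells stably complemented with human TDP1 were seeded at 400 cells/well in medium containing 20 nM camptothecin, exposed to pin-transferred compounds, and grown at 37 °C for at least 48 hr. Viability was read as ATP luminescence.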
TDP1 cell noCPT: qHTS for Inhibitors of human tyrosyl-DNA phosphodiesterase 1 (TDP1): qHTS in cells in absence of CPT; DT40 Tdp1-/- hTDP1 cells, no CPT, ATP luminescence, 48 h; Potency, µM (top dose mostly 46.2 µM), without a hit: top-dose activity change, negative = growth inhibition, usual class: inhibitors; 420,000 tested, 15% active; AID 686978, 2013; note: potency is the fitted concentration of half-maximal effect; nearly all actives have a fitted effect of over 55% in size
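Cells were dispensed at 400 per well, compounds added by pin tool, plates incubated ≥48 hr at 37 °C, then CellTiter-Glo added for 30 min at room temperature before luminescence reading. Line: DT40 Tdp1-/- complemented with hTDP1; camptothecin omitted.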
TDP1 inh: qHTS Assay for Inhibitors of Tyrosyl-DNA Phosphodiesterase (TDP1); Tyrosyl-DNA phosphodiesterase 1 (Homo sapiens), Q9NUW8; recombinant TDP1, AlphaScreen DNA substrate cleavage; Potency, µM (highest dose often 130 µM), without a hit: top-dose activity change, negative = inhibition, most hits filed as inhibitors; 350,000 tested, 0.28% active; AID 485290, 2010; note: potency is the fitted concentration of half-maximal effect; nearly all actives have a fitted effect of over 40% in size
Target sequence (Q9NUW8 whole entry, looked up): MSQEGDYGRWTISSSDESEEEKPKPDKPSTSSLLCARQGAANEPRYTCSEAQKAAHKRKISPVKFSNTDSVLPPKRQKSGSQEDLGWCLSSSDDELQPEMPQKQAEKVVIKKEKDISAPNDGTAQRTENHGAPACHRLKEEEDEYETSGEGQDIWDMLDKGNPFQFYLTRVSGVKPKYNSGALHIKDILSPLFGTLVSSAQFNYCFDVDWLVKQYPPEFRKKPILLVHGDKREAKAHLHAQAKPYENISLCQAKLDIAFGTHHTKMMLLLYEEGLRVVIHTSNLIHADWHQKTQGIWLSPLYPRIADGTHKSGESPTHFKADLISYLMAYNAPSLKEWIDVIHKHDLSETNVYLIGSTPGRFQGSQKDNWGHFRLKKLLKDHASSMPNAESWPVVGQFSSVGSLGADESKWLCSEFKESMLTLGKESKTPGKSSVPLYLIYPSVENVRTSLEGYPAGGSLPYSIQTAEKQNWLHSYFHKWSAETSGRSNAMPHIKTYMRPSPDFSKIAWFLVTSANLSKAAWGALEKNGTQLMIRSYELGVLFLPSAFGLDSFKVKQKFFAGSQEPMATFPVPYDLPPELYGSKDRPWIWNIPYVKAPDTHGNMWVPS
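E. coli-derived human Tdp1, 1 nM final. Cpd preinc 15 min RT; substrate 15 nM final, 5 min RT; AS bead mix 10 ug/ml final, 10 min RT. Signal loss = tyrosine-FITC cleavage. No-enzyme wells = max signal.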
Numbers without * were called inactive; u = inconclusive; x = no result given; [ ] = dose if it differs, or a comment. Only some compounds are listed: those with a hit (about 18% of all), similar ones and a draw of the others. Unless noted, calls come from the whole dose curve; as a rule, active = well fitted curve in the direction sought with a large enough effect; inconclusive = small, poorly fitted or top-dose-only effect, or another doubt; inactive = no such curve, though single readings can be large; an effect the other way counts as inactive or inconclusive. % is set by controls: 0 for no effect and ±100 for the full control effect.

SMILES	CtBP-E1A blk	Six1-Eya2 blk	IL1B secr inh	TDP1 cell CPT	TDP1 cell noCPT	TDP1 inh
COC(=O)c1nn(-c2ccccc2)nc1-c1nn(-c2ccccc2)nc1C(=O)OC	-2	-9	-8	u	16µM*	3%
CCOC(=O)c1cc2c(=O)n3ccccc3nc2n(C(C)C)c1=NC(=O)c1c(-c2c(F)cccc2Cl)noc1C	1	9	-3	8.2µM*	8.2µM*	3%
Cn1c(=O)[nH]c(=O)c2c1nc(Br)n2CCSc1ncccn1	10	3	8	4%	-8%	5%
Cc1occc1-c1nnc(SCC(=O)Nc2nc(C(C)(C)C)cs2)o1	9	0	0	9.2µM*	10µM*	4%
N/C(=N/OC(=O)c1ccccc1F)c1nonc1N	x	3	-9	10%	-2%	-3%
Cc1cc(N2CCOCC2)nc2ccc(NC(=O)CCC(=O)N3CCN(c4ccc(F)cc4)CC3)cc12	-3	-15	16	9.2µM*	8.2µM*	6%
Cc1c(Cl)cccc1NC(=S)N1CCN(c2ncccn2)CC1	x	11	9	-5%	7%	3%
COCCN1C(=O)c2oc3ccccc3c(=O)c2C1c1ccc(OC)c(OC)c1 (stereo unspecified)	4	-10	-4	1%	-1%	5%
Cc1[nH]c(=S)[nH]c(=O)c1CCOc1ccccc1	0	3	2	-28%	u	5%
COC(=O)C1=C(C)NC(=O)NC1c1cn(-c2ccccc2)nc1-c1cccs1 (stereo unspecified)	-1	-4	-8	u	-14%	1%
Cc1ccc(NC(=O)c2ncn(CCCN[C@H](C)c3cccc4ccccc34)n2)cc1C	-13	-10	-4	16µM*	15µM*	x
COc1ccc(N2CCN(C(=O)c3ccc(COc4ccc5c(C)cc(=O)oc5c4)cc3)CC2)cc1	-3	-4	-20	u	16µM*	5%
CCOC(=O)C1=C(N)N2C(=O)C(C)SC2=C(C(=O)OC)C1c1ccccc1OC (stereo unspecified)	-11	-5	6	-4%	-15%	9%
O/N=C1/CC/C(=N\O)c2nn(-c3ccccc3)nc21	-14	-9	-65*	15µM*	9.2µM*	9%
CN(CCO)C(=O)c1cn(C2CCCN(Cc3ccc(C(F)(F)F)cc3)C2)nn1 (stereo unspecified)	x	x	x	2%[9.04 µM]	u	x
O=c1cc(N2CCCCC2)c(-c2ccccc2)nn1Cc1ccccc1	2	-5	-99*	u	u	0%
CC1Cc2cc(/C(O)=C3\C(=O)C(=O)N(Cc4ccncc4)C3c3ccccc3F)ccc2O1 (stereo unspecified)	-10	4	-7	1%	18%	7%
O=C(CCc1ccc(S(=O)(=O)N2CCOCC2)cc1)Nc1nc(COc2ccccc2)cs1	-1	-2	u	15µM*	u	-1%
Cc1ccccc1Cc1c(C)nc2c(C(=O)NCc3ccc4c(c3)OCO4)cnn2c1C	14	2	0	18µM*	u	-2%
COc1ccc(NS(=O)(=O)c2ccc(C(=O)N3CCC(C)CC3)cc2)cc1	6	-3	-2	23µM*	u	1%
O=C(Nc1ccccc1)c1ccc(NCc2ccco2)c(S(=O)(=O)N2CCOCC2)c1	-4	-17	-13	-15%	u	0%
CC1(C(=O)Nc2cccc(C#N)c2)CCN1C(=O)C1(c2ccccc2)CC1 (stereo unspecified)	5	2	21	5.2µM*	u	x
COC(=O)Cc1ccc(OCc2ccc(Cl)nc2)cc1	3	10	11	1%	-26%	x
COC(=O)CSc1nc(-c2ccccc2)cc(-c2ccco2)c1C#N	20	20	30	-1%	-14%	-6%
COc1ccc(CC(=O)Nc2ccncc2Cl)cc1	7	3	-9	4.6µM*	1.8µM*	3%
SMILES	CtBP-E1A blk	Six1-Eya2 blk	IL1B secr inh	TDP1 cell CPT	TDP1 cell noCPT	TDP1 inh
COc1ccc(C(=O)Oc2c(C)occc2=O)cc1OC	19	21	8	4%	-3%	9%
O=C1CCC[C@@H]2C=C[C@H](c3ccc(Br)cc3)[C@H]3CCN1[C@@H]32	-3	3	-4	u	18µM*	x
CCN(CC)c1ncnc2c1sc1nc(N3CCOCC3)c3c(c12)CCC3	x	x	x	x	x	0%
CCOc1ccccc1N1CCN(C(=O)NCc2ccc(Cl)cc2)CC1	3	-2	-63*	-26%	u	8%
COc1ccc(C(C)=O)cc1CSc1nc(NCc2ccccc2)c2ccccc2n1	x	x	x	u	23µM*	8%
CC(=O)OCC1=C(C(=O)O)N2C(=O)[C@@H](NC(=O)CSc3ccncc3)[C@H]2SC1	-3	-10	10	9%	-17%	7.9µM*
COc1cc(F)ccc1-c1csc(C(O)c2ccccc2)n1 (stereo unspecified)	10	10	-16	26µM*	u	x
CCN(CC)CCCN(Cc1cc2cc3c(cc2[nH]c1=O)OCO3)C(=S)Nc1ccccc1OC	-12	-1	-29	18µM*	-15%	0%
Cc1ccc([N+](=O)[O-])cc1S(=O)(=O)NCCc1c(C)[nH]c2ccccc12	6	-9	-8	1%	-6%	3%
Cc1cc(C)n(-c2nc(C)c(C)c(=O)n2CC(=O)Nc2ccc(OC(F)(F)F)cc2)n1	x	x	x	15µM*	18µM*	8%
CCOC(=O)c1c(-c2ccc(C)cc2)csc1NC(=O)C1CCCO1 (stereo unspecified)	0	5	7	u	26µM*	-1%
